In PubChem BioAssay (NCI):
About 83,000 compounds went through this panel and 20% of them were active in at least one assay; those are over-represented in the sample as a whole.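 Single-concentration screen, 48 h exposure, 96-well plates. Endpoint: percent growth. Below 10 = active.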 Values without a mark were called inactive. The source made the active and inactive calls.

What was measured:
Test in all cases: NCI-60 one-dose screen, 48 h (100 = growth as untreated, 0 = no growth, -100 = all killed)
Conditions in all cases: 10 µM unless noted
[1] = system: DU-145 prostate
[2] = system: K-562 leukemia
[3] = system: MALME-3M melanoma
[4] = system: MDA-MB-231 breast
[5] = system: RXF 393 renal
[6] = system: SF-268 CNS
[7] = system: SF-295 CNS
[8] = system: SF-539 CNS
[9] = system: UACC-257 melanoma
[10] = system: M14 melanoma

Compound	growth [1]	growth [2]	growth [3]	growth [4]	growth [5]	growth [6]	growth [7]	growth [8]	growth [9]	growth [10]
COC(=O)c1cc(-c2cc(OC)c(OC)c(OC)c2)[nH]c1N/N=C/c1c(Cl)cccc1Cl	45.6%	6.67% (active)	-8.03% (active)	23.6%	21.6%	31.7%	-41.9% (active)	-43.1% (active)	45.6%	58.7%
COc1nc2ccccc2cc1/C=[N+](\[O-])c1ccccc1	102%	13.5%	60.9%	57.5%	85.5%	65.5%	93.5%	34.2%	93%	39.6%
CC1OC(C(=O)N2CCN(CCO)CC2)CC1COC1CCCCC1 (stereo not given)	105% [50 µM]	91.6% [50 µM]	88.2% [50 µM]	94.5% [50 µM]	102% [50 µM]	97.2% [50 µM]	102% [50 µM]	97.8% [50 µM]	98% [50 µM]	100% [50 µM]
COc1ccc(-c2cc(-c3ccc(Cl)cc3)c(C#N)c(=O)n2CCCCC(=O)NO)cc1	78.2%	61.8%	73.3%	52.1%	37.3%	85.2%	90.2%	82.5%	80%	72.6%
COc1ccc(-c2nc(SCCC(C)C)nc(N/N=C(/C)c3ccc(N)cc3)c2C#N)cc1	97.1%	94.3%	104%	82.3%	86.2%	92%	102%	87.9%	102%	111%
NCCNc1ccc([N+](=O)[O-])cc1	126%	92.4%	115%	122%	123%	110%	128%	107%	115%	106%
CC(C)n1nc(-c2ccc3oc(N)nc3c2)c2c(N)ncnc21	2.37% (active)	18.3%	-40.7% (active)	-15.1% (active)	-43.1% (active)	-1.05% (active)	-50.9% (active)	-43.7% (active)	-27.8% (active)	-18.8% (active)
COc1ccc(C(=O)/C=C/Nc2cc(-c3ccccc3)nn2-c2ccccc2)cc1	99.7%	80.8%	100%	93.4%	85.5%	90.2%	95.2%	95.2%	90.8%	93%
Clc1ccc(C2=Nn3c(nnc3-c3cc(Cl)cc(Cl)c3Cl)SC2)cc1	-16.6% (active)	12.4%	44.4%	65.3%	66.2%	35%	14.8%	72.9%	71.5%	11.7%
C=C(C)[C@@H]1CC[C@]2(C(=O)NC(C)=O)CC[C@]3(C)[C@H](CC[C@@H]4[C@@]5(C)CCCNC(C)(C)[C@@H]5CC[C@]43C)[C@@H]12	24.8%	3% (active)	-83.3% (active)	23.7%	25.2%	60.5%	77.6%	-79.6% (active)	-64.5% (active)	-65.3% (active)
Cc1nc2c(c(-c3ccccc3)n1)Cc1c(ccc3ccccc13)O2	115%	132%	126%	83%	105%	94.8%	112%	96.7%	113%	104%
COc1cc(-c2ccc(-c3ccc(C(=N)N)s3)s2)cc(OC)c1OC	36.2%	-33.6% (active)	-90.7% (active)	10%	54.1%	46.8%	51%	-35.6% (active)	75.7%	-53.4% (active)
O=C1c2cccnc2C(=O)c2c1c(C(=O)OCCCN1CCOCC1)c1ccccn21	-84.2% (active)	-20.2% (active)	-53.9% (active)	14.1%	3.94% (active)	5.83% (active)	-4.43% (active)	-43.2% (active)	-85.6% (active)	-81.2% (active)
CN(C)C(=O)OCc1ccc2c(Cl)cc(Cl)c(O)c2n1	39.7%	20%	46%	54.6%	67.6%	25.8%	34.5%	26.1%	48.5%	12.6%
O=C1c2c(c3c4cc(F)ccc4oc3c3[nH]c4ccccc4c23)C(=O)N1O	31.8%	26.1%	28%	57.6%	39.9%	38.7%	55.7%	2.46% (active)	75.9%	28.6%
Cc1ccc(C(=O)Nc2ccc(CN3CCN(C)CC3)c(C(F)(F)F)c2)cc1C#Cc1cnc(N)c2ccccc12	-89.3% (active)	-23.5% (active)	-59.9% (active)	-63.4% (active)	-75.5% (active)	1.65% (active)	-35.9% (active)	-84.8% (active)	-50.3% (active)	-76.7% (active)
COc1ccc(-c2nc3cc(C(=O)NC4CCCCC4)ccc3n2C2CCCCC2)cc1	99.7%	49.5%	95.8%	101%	100%	91.7%	78.3%	88%	104%	88.7%
O=C1Nc2ccccc2/C1=C/c1cccn1CCCCCCn1c2ccccc2c(=O)c2ccccc21	94%	66.6%	90.7%	75.4%	99.2%	87%	97.2%	100%	110%	78.2%
O=C1/C(=C/c2ccc(-c3ccc(Cl)cc3)o2)SC(=S)N1CCc1ccc(O)cc1	29.1%	26.1%	76.7%	75.6%	70%	31.2%	104%	70.9%	42%	38.2%
COc1cccc(-c2nn(-c3ccccc3)cc2-c2ccnc(-c3cccnc3)c2)c1	104%	81.2%	83%	86.8%	107%	94.9%	89.2%	90.1%	117%	92.8%
Nc1ccc(N)c2c1C(=O)c1cccc([N+](=O)[O-])c1C2=O	-15.9% (active)	40.4%	54.3%	67.9%	45.7%	57.3%	21.3%	23.6%	52.3%	30.8%
